The record followed here is PubChem BioAssay (NCATS).

Inconclusive results are not listed. The source made the active and inactive calls. Calls come from the whole dose curve; as a rule, active = well fitted curve in the direction sought with a large enough effect; inconclusive = small, poorly fitted or top-dose-only effect, or another doubt; inactive = no such curve, though single readings can be large; an effect the other way counts as inactive or inconclusive.

Assay [1] in a line: OV-KATE Cancer Cell Toxicity qHTS against the NCATS CANVASS Library (AID 1347345). The essentials: (§1)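 Per well, 1000 cells; exposure 72 h with compound at 11 final concentrations; readout CellTiter-Glo luminescence.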
In general terms: qHTS replaces the single test concentration by a dilution series.

A short description of assay [2]: OV-SAHO Cancer Cell Toxicity qHTS against the NCATS CANVASS Library (AID 1347348). Note: series mostly up to about 38 µM; nearly all actives have a fitted effect of over 55% in size. An outline of the steps:
as §1

Assay [3] is described as follows: Panc-1005 Cancer Cell Toxicity qHTS against the NCATS CANVASS Library (AID 1347349). Note: series mostly up to about 38 µM; nearly all actives have a fitted effect of over 60% in size. The essentials: as §1
Assay [4] is described as follows: SW1088 Cancer Cell Toxicity qHTS against the NCATS CANVASS Library (AID 1347350). Note: nearly all actives have a fitted effect of over 75% in size. An outline of the steps:
as §1

Assay [5] is described as follows: U-118MG Cancer Cell Toxicity qHTS against the NCATS CANVASS Library (AID 1347351). Note: series mostly up to about 38 µM. The essentials: as §1
The nature of assay [6]: COV-362 Cancer Cell Toxicity qHTS against the NCATS CANVASS Library (AID 1347352). Note: series mostly up to about 38 µM. An outline of the steps: (§2)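 qHTS cytotoxicity: compounds tested in 11 concentrations on 1000 seeded cells per well over 72 h; bortezomib served as control; signal from CellTiter-Glo luminescence.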
Assay [7] in a line: A2780 Cisplatin Sensitive Ovarian Cancer Cell Toxicity qHTS against the NCATS CANVASS Library (AID 1347353). Note: nearly all actives have a fitted effect of over 60% in size. An outline of the steps: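 Seventy-two-hour exposure of cisplatin-sensitive A2780 ovarian cells to an 11-concentration qHTS series; cytotoxicity is inferred from loss of ATPLite luminescence. Bortezomib titration served as positive control.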
The nature of assay [8]: UWB1.289-WTBRCA1 Cancer Cell Toxicity qHTS against the NCATS CANVASS Library (AID 1347354). The essentials: as §2
A short description of assay [9]: HEK293 24hr Apoptosis Induction qHTS against the NCATS CANVASS Library (AID 1347359). The essentials: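 HEK293 cells (500/well, DMEM + 10% FBS) were exposed to compounds in an 11-point series for 24 hours at 37 degrees C, then caspase-3/7 activity was read by Caspase-Glo DEVD luciferase luminescence after 15 min.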
Assay [10] in a line: SDT Cancer Cell Toxicity qHTS against the NCATS CANVASS Library (AID 1347365). Note: nearly all actives have a fitted effect of over 60% in size. An outline of the steps: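 Dispense 500 SDT cells per well; pin-transfer compounds; incubate 72 hr at 37C, 5% CO2, 95% RH; add CellTiterGlo and read luminescence.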
Assay [11] can be described thus: KB-3-1 Cancer Cell Toxicity qHTS against the NCATS CANVASS Library (AID 1347366). Note: nearly all actives have a fitted effect of over 75% in size. An outline of the steps: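 KB-3-1 cells (500 cells/well) in DMEM + 10% FBS were treated with compounds for 72 hr at 37C, 5% CO2. Viability was read as CellTiter-Glo luminescence after 10 minutes at room temperature.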
A short description of assay [12]: qHTS for ATAD5 Agonist screened against the NCATS CANVASS Library (AID 1347367).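 Note: luciferase reporter driven by ATAD5 which rises upon DNA damage.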 The essentials: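 HEK293T cells stably carrying an ATAD5-controlled luciferase reporter (2000 cells/well) attached for 5 hr, then received compounds in an 11-point series for 16hr at 37C. Luminescence was read after a 30 min room-temperature reagent step.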
A short description of assay [13]: G06 Cancer Cell Toxicity qHTS against the NCATS CANVASS Library (AID 1347368). Note: nearly all actives have a fitted effect of over 60% in size. An outline of the steps: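 Cytotoxicity toward canine glioma G06 cells is scored from cellular ATP via luminescence after 72 hr compound exposure at 500 cells/well.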
The nature of assay [14]: DH5-alpha competent E. coli microbial cell viability qHTS against the NCATS CANVASS Library (AID 1347377). The conditions noted are these: outcome: dose series up to 46.1 µM unless noted. An outline of the steps:
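Cell viability of competent DH5-alpha E. coli is scored from ATP content by luminescence. Cells sit overnight at 37C with compound across an 11-point concentration series.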

A short description of assay [15]: qHTS for H2AX Agonists against the NCATS CANVASS Library (AID 1347378). The essentials: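 CHO-K1 cells were plated overnight at 37C, then exposed to compounds (concentration series, 0.76% DMSO final) for 3 hr at 37C. Lysates received Eu-cryptate anti-pH2AX (S139) and d2 anti-H2AX antibodies; after 24 hr at room temperature, TR-FRET 665/620 nm ratio was read.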
Assay [16] is described as follows: Inflammasome Signaling qHTS Counterscreen: IL-1-beta AlphaLISA counterscreen against the NCATS CANVASS Library (AID 1347381).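 Note: cell-free check with purified IL-1β in medium and no THP-1 cells; series mostly up to about 57 µM.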 The essentials: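 To flag interference with the AlphaLISA read-out, a known amount of purified IL-1-beta (4 pg) replaced cell supernatant. Detection used anti-IL-1-beta acceptor beads, biotinylated antibody and streptavidin donor beads at room temperature.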

Assay [17] can be described thus: qHTS assay for small molecule disruptors of mitochondrial membrane potential screened against the NCATS CANVASS Library (AID 1347389). Note: nearly all actives have a fitted effect of over 60% in size. Note: potency is the fitted concentration of half-maximal effect. The essentials:
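Compounds tested in 11-point qHTS series on HepG2 cells for 1 hr; membrane-potential dye added for 30 min at 37C. Lower red-to-green ratio indicates loss of potential.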

Assay [18] in a line: qHTS for inhibitors of ER calcium dysfunction: SERCaMP assay screened against the NCATS CANVASS Library (AID 1347393). Note: nearly all actives have a fitted effect of over 40% in size. Note: potency is the fitted concentration of half-maximal effect. The essentials: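 qHTS in SH-SY5Y reporter cells: 16 h compound pretreatment, 4 h thapsigargin, then secreted Gaussia luciferase measured by luminescence.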
The nature of assay [19]: Vero-766 cells viability qHTS against the NCATS CANVASS Library: Counterscreen for Zika virus inhibition assay (AID 1347394). The essentials:
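Uninfected Vero 766 (African green monkey) cells, 1000/well, attached overnight, then exposed 72 h at 37C to compounds (11-point qHTS). Viability read by CellTiter-Glo luminescence; media-only wells served as 100% inhibition.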

The nature of assay [20]: Redox Reaction Profiling qHTS: Assay Interference Panel against the NCATS CANVASS Library (AID 1347401). An outline of the steps:
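Resazurin (5 uM) conversion to resorufin measured with 200 uM DTT in 50 mM HEPES pH 7.3, 50 mM NaCl. Compounds tested in 11-point qHTS series. Fluorescence (ex 525/em 598 nm) read before and after 15 min dark incubation.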

Take `COC1C(C)OC(OCC23C[C@@H]4[C@H](C)CC[C@H]4C4(C=O)CC2C=C(C(C)C)C34C(=O)O)[C@@H](O)[C@H]1O` (stereo partly specified): the Potency result in assay [1], in assay [2], in assay [3], in [4], in assay [5] and in [6] was “inactive” each time. The Potency result in assay [7], in [8], in assay [9], in assay [10], in assay [11] and in [12] was “inactive” throughout. Further, the Potency entry in assay [13], in assay [15], in assay [17], in assay [18], in [19] and in assay [20] was “inactive” in each case. For the same compound, the outcome in assay [14] and in [16] was inactive.
With `C/C=C1/C2=CCCN3C(=O)O[C@H]([C@H]1O)[C@H]23`, the Potency result in [1], in assay [2], in [3], in assay [4], in assay [5] and in assay [6] was “inactive” in each case. Moreover, the Potency entry in assay [7], in [8], in assay [10], in [11], in [12] and in [13] was “inactive” throughout. Moreover, the Potency result in [17], in [18], in [19] and in [20] was “inactive” each time. In assay [14], the compound was called inactive.
In the case of `COC(=O)[C@]1([C@H]2CCC(=O)O2)CC(=O)c2c(O)cc(C)cc2O1`, the Potency entry in assay [1], in assay [2], in assay [3], in [4], in assay [5] and in assay [6] was “inactive” in each case. Also, the Potency result in [7], in assay [8], in assay [9], in [10], in assay [12] and in assay [13] was “inactive” each time. Further, the Potency result in assay [15], in assay [17], in assay [18], in [19] and in assay [20] was “inactive” in each case. The compound was classed as inactive in assay [14] and in [16].
For `CC(C)=CCC[C@]1(C)[C@H]2CC(=O)[C@@]3(CO3)[C@@H]1C2`, the Potency entry in assay [1], in assay [2], in assay [3], in assay [4], in assay [5] and in assay [6] was “inactive” throughout. For the same compound, the Potency entry in [7], in assay [8], in assay [9], in assay [10], in assay [11] and in assay [13] was “inactive” in each case. Moreover, the Potency entry in assay [15], in assay [17], in [18], in [19] and in assay [20] was “inactive” throughout. In [14], the outcome was inactive.
`O=C1c2c(O)cc(O)cc2OC(c2ccc(O)cc2)C1O` (stereo unspecified): the Potency entry in [1], in assay [2], in assay [3], in [4], in assay [5] and in assay [6] was “inactive” throughout. Moreover, the Potency entry in assay [7], in [8], in [10], in [13], in assay [19] and in assay [20] was “inactive” throughout. Further, the compound was called inactive in [14] and in [16]. Further, the Potency in assay [17] is 11.7 µM (active).
With `C=C1[C@@]2(C)CC3C4(C)CCC(O)C(C)(C)C4CCC3(C)[C@]1(C(=O)OC)C(=O)C(C)(O)C2=O` (stereo partly specified), the Potency entry in [1], in [2], in assay [3], in [4], in [5] and in [6] was “inactive” throughout. In addition, the Potency entry in assay [7], in assay [8], in assay [10], in assay [11], in assay [12] and in assay [13] was “inactive” throughout. Moreover, the Potency entry in assay [15], in [17], in [19] and in [20] was “inactive” each time. In addition, the result in [14] was inactive. In addition, the Potency in assay [18] was 8.6 µM (active).
Consider `O=C1OC(CCO)c2cccc(O)c21` (stereo unspecified), for which the Potency entry in assay [1], in [2], in assay [3], in assay [4], in assay [5] and in assay [6] was “inactive” throughout. For the same compound, the Potency entry in assay [7], in assay [8], in assay [9], in assay [12], in [15] and in assay [17] was “inactive” throughout. The Potency entry in assay [18], in [19] and in assay [20] was “inactive” throughout. The result in assay [14] and in assay [16] was inactive.
`CC(CCC[C@]1(C)C(=O)C=C[C@@]23C[C@]4(C)O[C@@H](C[C@@H]4[C@H]2O)C31)C(=O)O` (stereo partly specified): the Potency entry in [1], in [2], in [3], in assay [4], in assay [5] and in assay [6] was “inactive” throughout. Also, the Potency result in assay [7], in assay [8], in [9], in [10], in assay [11] and in assay [12] was “inactive” in each case. Moreover, the Potency result in [13], in [15], in assay [17], in [18], in assay [19] and in [20] was “inactive” throughout. Besides, the call in assay [14] was inactive.
Consider `C/C=C(/CO)C(=O)O[C@@H]1[C@H](O)[C@@H](C(=O)OC)O[C@@H]2C[C@H]3OC(n4cnc5c(N)ncnc54)[C@H](OC)[C@H]3O[C@@]12O` (stereo partly specified), for which the Potency entry in [1], in assay [2], in [3], in [4], in [5] and in assay [6] was “inactive” throughout. Also, the Potency entry in [7], in [8], in assay [9], in [10], in assay [11] and in assay [13] was “inactive” each time. Besides, the Potency result in assay [15], in assay [17], in assay [18] and in assay [19] was “inactive” each time. For the same compound, the outcome in [14] was inactive.
Turning to `CC(=O)N[C@H](C)c1nc(/C=C/C=C/C(=O)CC2CC(=O)CC[C@]2(C)O)cs1` (stereo partly specified), the Potency result in [1], in assay [2], in assay [3], in assay [4], in [5] and in [6] was “inactive” each time. Moreover, the Potency result in assay [8], in assay [10], in assay [11], in assay [13], in [15] and in assay [17] was “inactive” throughout. Also, the Potency result in assay [18], in [19] and in assay [20] was “inactive” in each case. In assay [14], the result was inactive.
